Columns and labels:
Test in all cases: log2 ratio of Biotin-Ahx-Ub-VS probe labelling (fragment/DMSO); higher = less target engagement (more negative = stronger competition), active = hit call of the paper (q ≤ 0.05, log2 ratio ≤ -1)
Conditions in all cases: compound concentration: 200 uM; treatment time: 3 h
[1] = biological target: USP34 (UniProt Q70CQ2)
Summary of the method: (§1)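 HEK293T lysate, 495 µg per sample in Tris/CHAPS/IGEPAL buffer with protease inhibitors, was treated in triplicate with fragment at 200 µM or vehicle for 3 h and then with Biotin-Ahx-Ub-VS at 0.5 µM final for 1 h. Labelled DUBs were NeutrAvidin-enriched, digested with LysC and trypsin, and run by diaPASEF LC-MS/MS. Spectronaut label-free quantities were global-median-normalised, and values are average log2 fragment/vehicle ratios by unpaired t-test on proteins with ≥2 unique peptides.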

[2] = biological target: T1, USP36 (UniProt Q9P275)
T1 sequence (whole entry): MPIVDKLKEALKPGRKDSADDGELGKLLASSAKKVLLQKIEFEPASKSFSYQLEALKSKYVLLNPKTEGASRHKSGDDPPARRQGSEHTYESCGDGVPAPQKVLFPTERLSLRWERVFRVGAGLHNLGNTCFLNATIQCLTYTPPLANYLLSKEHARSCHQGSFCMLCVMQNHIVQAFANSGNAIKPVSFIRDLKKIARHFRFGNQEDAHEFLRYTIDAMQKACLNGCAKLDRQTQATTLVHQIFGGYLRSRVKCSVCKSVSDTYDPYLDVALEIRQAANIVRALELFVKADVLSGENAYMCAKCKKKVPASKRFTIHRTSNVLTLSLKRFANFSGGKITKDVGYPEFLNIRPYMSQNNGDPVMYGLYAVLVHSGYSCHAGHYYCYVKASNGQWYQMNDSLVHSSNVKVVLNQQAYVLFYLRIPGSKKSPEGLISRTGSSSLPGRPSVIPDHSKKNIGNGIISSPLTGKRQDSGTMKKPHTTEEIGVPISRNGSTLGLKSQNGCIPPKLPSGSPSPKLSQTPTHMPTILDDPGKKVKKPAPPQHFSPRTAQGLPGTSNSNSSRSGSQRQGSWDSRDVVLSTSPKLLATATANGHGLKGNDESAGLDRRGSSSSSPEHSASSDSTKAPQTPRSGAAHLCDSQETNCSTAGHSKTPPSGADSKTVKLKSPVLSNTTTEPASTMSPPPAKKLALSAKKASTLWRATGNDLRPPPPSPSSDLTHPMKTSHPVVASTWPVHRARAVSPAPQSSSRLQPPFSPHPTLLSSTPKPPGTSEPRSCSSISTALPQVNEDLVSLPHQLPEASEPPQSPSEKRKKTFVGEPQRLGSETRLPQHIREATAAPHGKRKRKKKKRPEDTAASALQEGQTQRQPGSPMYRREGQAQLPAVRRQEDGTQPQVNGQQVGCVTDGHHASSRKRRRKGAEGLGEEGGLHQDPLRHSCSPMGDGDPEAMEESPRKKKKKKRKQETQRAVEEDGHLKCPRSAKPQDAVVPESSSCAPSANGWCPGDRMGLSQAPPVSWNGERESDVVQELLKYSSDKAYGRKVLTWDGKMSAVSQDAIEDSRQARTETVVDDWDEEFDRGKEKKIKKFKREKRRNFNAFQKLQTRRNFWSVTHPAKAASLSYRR
Summary of the method: as §1

[3] = biological target: T2, USP38 (UniProt Q8NB14)
T2 sequence (whole entry): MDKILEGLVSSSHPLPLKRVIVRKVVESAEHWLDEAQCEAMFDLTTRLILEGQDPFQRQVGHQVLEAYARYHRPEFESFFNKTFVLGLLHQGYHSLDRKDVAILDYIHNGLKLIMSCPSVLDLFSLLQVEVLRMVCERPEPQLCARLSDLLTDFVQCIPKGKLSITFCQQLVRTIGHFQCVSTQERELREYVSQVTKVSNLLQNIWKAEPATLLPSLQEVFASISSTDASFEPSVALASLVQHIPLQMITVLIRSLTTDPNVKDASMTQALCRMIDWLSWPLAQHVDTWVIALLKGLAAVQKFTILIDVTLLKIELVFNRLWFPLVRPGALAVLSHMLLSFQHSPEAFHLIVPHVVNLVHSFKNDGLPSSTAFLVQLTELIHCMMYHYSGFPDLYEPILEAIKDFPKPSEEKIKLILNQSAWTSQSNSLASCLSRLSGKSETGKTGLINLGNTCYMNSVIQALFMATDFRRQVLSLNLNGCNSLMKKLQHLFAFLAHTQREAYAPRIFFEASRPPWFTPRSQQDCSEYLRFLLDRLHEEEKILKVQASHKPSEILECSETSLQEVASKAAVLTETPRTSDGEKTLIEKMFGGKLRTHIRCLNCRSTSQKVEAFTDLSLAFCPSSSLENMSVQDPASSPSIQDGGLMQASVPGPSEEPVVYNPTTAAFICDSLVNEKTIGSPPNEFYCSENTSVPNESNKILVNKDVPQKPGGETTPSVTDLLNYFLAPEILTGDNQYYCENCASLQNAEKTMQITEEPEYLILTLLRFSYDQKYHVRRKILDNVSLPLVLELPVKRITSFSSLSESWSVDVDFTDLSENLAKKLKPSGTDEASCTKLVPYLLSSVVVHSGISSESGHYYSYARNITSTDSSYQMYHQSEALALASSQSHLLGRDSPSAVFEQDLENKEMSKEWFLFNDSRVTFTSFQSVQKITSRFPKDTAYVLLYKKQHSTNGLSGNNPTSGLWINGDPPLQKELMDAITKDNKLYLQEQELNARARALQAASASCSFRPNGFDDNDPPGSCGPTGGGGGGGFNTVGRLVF
Summary of the method: as §1

[4] = biological target: T3, USP39 (UniProt Q53GS9)
T3 sequence (whole entry): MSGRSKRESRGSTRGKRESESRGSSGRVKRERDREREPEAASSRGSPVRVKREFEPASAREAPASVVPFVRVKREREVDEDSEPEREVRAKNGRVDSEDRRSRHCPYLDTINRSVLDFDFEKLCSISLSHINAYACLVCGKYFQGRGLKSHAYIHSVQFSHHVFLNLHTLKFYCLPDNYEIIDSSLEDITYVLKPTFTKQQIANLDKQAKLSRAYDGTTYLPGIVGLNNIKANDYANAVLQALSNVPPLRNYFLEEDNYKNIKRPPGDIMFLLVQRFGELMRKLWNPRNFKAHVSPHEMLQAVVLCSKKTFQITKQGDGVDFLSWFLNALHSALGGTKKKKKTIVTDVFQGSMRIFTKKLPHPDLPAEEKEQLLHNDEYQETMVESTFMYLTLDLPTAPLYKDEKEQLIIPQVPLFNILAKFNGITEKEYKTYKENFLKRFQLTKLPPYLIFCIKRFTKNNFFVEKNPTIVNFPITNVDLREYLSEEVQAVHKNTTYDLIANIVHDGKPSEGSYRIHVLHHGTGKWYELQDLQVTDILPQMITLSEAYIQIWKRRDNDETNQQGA
Summary of the method: as §1

[5] = biological target: T4, USP4 (UniProt Q13107)
T4 sequence (whole entry): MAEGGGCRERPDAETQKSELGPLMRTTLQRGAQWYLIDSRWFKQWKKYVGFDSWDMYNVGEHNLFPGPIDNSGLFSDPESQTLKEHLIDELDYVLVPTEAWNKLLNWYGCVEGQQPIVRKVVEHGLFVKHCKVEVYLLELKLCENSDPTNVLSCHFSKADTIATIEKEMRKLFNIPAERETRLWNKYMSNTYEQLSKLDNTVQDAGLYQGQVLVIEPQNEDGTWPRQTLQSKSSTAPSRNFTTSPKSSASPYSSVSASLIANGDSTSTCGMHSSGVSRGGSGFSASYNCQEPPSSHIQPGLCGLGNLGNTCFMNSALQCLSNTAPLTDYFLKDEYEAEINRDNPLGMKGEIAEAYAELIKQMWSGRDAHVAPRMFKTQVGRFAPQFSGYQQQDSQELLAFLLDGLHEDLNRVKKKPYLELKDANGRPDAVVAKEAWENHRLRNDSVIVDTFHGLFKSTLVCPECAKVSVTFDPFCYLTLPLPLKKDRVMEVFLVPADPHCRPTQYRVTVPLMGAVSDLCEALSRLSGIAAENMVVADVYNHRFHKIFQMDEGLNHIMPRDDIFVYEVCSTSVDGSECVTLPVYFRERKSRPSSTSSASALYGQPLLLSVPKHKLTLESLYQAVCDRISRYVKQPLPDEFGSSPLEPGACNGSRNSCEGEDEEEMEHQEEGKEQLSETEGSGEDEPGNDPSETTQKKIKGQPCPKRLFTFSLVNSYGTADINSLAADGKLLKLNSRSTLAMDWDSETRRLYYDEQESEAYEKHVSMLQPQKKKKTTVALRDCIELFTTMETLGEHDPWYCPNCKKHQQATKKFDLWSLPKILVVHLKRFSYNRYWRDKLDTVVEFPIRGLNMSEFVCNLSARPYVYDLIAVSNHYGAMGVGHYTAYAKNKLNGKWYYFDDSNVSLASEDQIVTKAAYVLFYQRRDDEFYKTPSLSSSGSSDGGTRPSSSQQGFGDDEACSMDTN
Summary of the method: as §1

Measured: log2 ratio of Biotin-Ahx-Ub-VS probe labelling

Sequence of USP34 (Q70CQ2 whole entry, the tested form may be a part): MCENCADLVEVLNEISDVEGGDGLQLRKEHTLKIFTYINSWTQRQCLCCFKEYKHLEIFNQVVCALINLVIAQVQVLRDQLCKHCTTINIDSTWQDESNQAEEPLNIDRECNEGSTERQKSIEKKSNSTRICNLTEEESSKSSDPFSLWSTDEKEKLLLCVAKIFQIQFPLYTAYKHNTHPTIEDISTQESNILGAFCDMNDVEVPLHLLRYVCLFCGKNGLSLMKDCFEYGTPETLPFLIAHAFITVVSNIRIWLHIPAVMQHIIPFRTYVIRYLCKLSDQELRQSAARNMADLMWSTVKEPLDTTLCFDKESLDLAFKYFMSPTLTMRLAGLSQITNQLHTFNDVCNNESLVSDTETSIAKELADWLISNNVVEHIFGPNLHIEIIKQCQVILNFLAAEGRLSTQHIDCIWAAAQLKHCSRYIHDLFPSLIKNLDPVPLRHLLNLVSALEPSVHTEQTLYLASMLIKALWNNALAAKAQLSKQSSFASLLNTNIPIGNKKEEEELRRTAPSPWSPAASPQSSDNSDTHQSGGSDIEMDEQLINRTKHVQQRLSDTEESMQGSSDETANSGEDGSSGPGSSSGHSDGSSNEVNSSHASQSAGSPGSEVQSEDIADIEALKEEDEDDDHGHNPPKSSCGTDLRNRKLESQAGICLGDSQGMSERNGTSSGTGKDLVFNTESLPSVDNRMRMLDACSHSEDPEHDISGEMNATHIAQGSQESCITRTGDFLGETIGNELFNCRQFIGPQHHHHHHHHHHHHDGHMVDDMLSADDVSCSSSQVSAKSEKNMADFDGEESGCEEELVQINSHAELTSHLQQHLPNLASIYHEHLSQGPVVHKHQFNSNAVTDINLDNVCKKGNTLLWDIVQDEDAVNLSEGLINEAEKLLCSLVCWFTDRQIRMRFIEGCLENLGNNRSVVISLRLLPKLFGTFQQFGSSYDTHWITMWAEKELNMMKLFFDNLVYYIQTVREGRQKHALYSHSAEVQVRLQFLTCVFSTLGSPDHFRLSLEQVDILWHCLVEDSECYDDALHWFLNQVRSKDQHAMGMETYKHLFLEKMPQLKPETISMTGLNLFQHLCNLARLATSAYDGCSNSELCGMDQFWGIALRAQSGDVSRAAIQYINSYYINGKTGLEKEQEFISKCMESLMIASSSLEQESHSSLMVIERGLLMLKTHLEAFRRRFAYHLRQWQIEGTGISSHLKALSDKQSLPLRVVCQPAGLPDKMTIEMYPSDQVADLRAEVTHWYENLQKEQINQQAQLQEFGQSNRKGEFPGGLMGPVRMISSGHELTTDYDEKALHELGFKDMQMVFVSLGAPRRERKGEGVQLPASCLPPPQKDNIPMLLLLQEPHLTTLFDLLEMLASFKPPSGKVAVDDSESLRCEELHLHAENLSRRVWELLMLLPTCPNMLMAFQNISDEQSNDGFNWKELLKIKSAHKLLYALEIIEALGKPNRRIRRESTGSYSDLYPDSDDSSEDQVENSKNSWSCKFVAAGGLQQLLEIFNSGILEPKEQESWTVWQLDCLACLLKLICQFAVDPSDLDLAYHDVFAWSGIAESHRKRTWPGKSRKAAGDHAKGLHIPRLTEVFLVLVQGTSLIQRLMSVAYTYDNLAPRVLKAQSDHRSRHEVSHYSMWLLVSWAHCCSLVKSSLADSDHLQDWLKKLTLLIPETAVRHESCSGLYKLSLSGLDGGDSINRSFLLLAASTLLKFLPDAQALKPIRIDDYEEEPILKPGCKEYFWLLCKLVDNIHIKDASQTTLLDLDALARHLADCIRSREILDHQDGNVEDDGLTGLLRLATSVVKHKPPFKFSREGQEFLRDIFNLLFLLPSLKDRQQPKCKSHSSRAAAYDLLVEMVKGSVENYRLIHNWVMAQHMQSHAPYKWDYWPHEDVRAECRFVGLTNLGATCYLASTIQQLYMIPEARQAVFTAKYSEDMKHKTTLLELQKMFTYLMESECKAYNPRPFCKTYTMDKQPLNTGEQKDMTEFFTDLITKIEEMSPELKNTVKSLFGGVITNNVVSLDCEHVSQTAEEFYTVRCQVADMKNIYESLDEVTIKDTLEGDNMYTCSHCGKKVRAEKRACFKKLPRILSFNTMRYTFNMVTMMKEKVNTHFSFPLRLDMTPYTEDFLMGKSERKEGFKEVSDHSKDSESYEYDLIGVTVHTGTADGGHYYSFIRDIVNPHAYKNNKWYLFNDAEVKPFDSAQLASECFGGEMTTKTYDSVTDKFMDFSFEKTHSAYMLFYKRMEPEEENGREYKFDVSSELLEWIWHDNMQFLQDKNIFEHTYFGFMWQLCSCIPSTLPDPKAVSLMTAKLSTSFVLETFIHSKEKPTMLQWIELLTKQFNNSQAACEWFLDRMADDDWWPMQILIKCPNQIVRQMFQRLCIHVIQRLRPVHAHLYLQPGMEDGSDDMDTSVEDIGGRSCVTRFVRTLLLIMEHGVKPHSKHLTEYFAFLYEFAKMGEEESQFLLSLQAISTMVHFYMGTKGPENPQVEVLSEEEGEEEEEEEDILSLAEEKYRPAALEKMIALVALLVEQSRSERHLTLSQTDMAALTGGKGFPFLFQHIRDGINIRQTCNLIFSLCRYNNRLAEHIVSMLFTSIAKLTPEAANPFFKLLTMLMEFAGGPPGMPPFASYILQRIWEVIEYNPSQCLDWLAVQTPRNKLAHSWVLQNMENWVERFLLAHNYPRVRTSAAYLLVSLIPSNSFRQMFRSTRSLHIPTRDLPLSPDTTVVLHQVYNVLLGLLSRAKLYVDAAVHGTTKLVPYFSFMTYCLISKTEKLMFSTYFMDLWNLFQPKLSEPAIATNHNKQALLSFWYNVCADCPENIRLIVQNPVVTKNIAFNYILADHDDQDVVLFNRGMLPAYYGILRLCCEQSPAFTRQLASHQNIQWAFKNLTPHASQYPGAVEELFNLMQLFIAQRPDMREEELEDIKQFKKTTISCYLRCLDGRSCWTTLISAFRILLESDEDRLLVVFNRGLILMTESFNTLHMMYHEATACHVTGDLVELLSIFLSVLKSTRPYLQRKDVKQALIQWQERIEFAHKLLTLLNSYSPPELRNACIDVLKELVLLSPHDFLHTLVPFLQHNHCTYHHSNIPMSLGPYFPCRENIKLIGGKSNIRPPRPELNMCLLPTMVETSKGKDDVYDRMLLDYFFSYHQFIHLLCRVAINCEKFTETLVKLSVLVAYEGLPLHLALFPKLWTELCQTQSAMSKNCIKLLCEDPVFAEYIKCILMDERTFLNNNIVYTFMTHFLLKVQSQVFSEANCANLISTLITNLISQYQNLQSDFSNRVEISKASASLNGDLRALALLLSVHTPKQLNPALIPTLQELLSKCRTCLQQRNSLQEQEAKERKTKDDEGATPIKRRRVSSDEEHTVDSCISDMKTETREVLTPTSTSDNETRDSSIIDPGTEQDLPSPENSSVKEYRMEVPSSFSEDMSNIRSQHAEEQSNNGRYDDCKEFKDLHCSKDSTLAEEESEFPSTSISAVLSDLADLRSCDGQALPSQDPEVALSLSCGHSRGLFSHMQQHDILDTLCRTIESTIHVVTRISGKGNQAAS

Cl.O=C(CCl)N1CCc2ncncc2C1
inactive: [1] -0.136 | [2] 0.0811 | [3] -0.0489 | [4] 0.321 | [5] -0.201

— the supplement of paper PMC11732987, “Enantioselective OTUD7B fragment discovery through chemoproteomics screening and high-throughput optimisation” (Communications Chemistry, 2025)
